# ROMK mod: ROMK potassium channel modulators, primary screen, cell-based, thallium flux, MLSMR library; ATP-sensitive inward rectifier potassium channel 1 (Homo sapiens), P48048; Tet-inducible ROMK, thallium flux fluorescence; actives lie on both sides; B-score at 10 µM; 130,000 compounds, 2% hits; AID 1918, 2009;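 active = signal ratio slope over the read window, or its plate-corrected B-score, at least 3 SD from the plate mean, either direction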;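 also: B-score of the F/F0 ratio slope over 7 to 12 s after thallium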
# Insulin prom inh: inhibitors of insulin promoter-driven GFP, primary screen, imaging, TRM-6 cells (human fetal islet line), eGFP reporter, cell count; reporter expression induced with tamoxifen; inhibition, % at 2 µM; 130,000 compounds, 0.9% hits;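 active = inhibition above the mean plus 3 SD, with well images judged a real hit on visual review, cut at about 60% in these data, passing the limit was not always enough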
# Ins promoter up: insulin promoter activators in MIN6 cells, imaging, high-content screening, mouse beta cells | MIN6 insulin promoter-GFP reporter; active compounds read high | z-score at 5 µM | 190,000 compounds, 0.3% hits;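 active = z-score above 3 at 5 µM with at least 500 cells counted in the well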
# L major viab: Leishmania major promastigote growth inhibition, primary screen; AID 1063, 2008; inhibition, % at 10 µM; 200,000 compounds, 9% hits; Leishmania major promastigotes, resazurin fluorescence viability; in the data active = inhibition above about 50%;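 also: promastigotes grown with compound for 44 hours at 28 °C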
# Cl transport mod: KCC2 cotransporter modulators, thallium flux, primary screen, cell-based, HEK293 KCC2, FluoZin-2 fluorescence, MLSMR | KCC2 cells, thallium flux FluoZin-2 fluorescence | B-score of Tl+ flux slope (higher = more flux/activation; lower = inhibition) at 10 µM | AID 1456, 2008 | Solute carrier family 12 member 5 (Homo sapiens), Q9H2X9 | 190,000 compounds, 2.2% hits;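 active = thallium flux slope and its plate-corrected score both differing from the plate sample mean at a set confidence after two filtering rounds, in either direction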;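 also: slope of fluorescence scaled to starting intensity during 10 to 20 s after thallium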
# Target sequence (Q9H2X9 whole entry, looked up): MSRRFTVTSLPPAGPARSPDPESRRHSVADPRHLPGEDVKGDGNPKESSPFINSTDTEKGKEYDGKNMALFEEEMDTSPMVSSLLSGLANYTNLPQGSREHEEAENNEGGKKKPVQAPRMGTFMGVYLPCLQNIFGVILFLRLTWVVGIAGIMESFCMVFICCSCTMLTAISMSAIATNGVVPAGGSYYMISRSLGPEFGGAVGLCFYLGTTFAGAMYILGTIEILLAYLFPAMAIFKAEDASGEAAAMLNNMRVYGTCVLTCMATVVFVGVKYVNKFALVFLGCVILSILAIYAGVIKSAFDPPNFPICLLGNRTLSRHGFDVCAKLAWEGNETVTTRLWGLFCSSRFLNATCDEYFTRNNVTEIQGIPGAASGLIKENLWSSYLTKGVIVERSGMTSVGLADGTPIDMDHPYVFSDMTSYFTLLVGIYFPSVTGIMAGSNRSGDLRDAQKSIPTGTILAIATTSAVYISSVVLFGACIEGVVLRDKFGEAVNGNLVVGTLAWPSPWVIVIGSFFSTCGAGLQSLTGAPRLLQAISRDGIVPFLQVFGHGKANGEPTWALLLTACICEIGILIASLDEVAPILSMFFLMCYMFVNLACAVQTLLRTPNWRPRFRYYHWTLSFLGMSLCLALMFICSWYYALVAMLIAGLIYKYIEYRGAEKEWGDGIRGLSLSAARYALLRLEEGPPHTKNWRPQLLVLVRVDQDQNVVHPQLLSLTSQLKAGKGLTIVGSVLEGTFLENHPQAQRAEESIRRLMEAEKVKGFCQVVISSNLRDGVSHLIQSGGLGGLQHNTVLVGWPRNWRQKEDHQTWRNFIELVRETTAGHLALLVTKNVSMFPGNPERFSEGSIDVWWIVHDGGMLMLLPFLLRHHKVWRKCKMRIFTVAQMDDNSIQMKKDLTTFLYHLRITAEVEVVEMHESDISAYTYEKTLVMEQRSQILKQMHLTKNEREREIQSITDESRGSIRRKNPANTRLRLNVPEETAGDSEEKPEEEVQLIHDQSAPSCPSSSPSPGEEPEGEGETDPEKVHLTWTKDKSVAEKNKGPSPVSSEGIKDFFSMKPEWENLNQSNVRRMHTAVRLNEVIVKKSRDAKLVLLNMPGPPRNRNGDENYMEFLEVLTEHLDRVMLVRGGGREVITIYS
# WT yeast gro inh: growth inhibition of WT strain, primary screen, mitochondrial fusion inhibitor project, WT and mutant strains, chemical genetic; mitochondrial fusion phenotypic screen; inhibition, % at 10 µM; 190,000 compounds, 2.1% hits; in the data active = inhibition above about 58%; tested in S. cerevisiae
# The depositor's hits bear a star; u = inconclusive; x = not tested or not shown. Most compounds without a hit are left out; they make up all but 12% or so of the library.
SMILES,ROMK mod,Insulin prom inh,Ins promoter up,L major viab,Cl transport mod,WT yeast gro inh
CN(C)CCN(C(=O)c1ccc(S(=O)(=O)N(C)c2ccccc2)cc1)c1nc2cc3c(cc2s1)OCCO3,x,x,-0.15,x,0.51,x
O=C(Oc1cccc2cccnc12)c1ccco1,0.76,48,u,99*,x,-19
O=c1[nH]c(N2CCCCCC2)nc2ncn(Cc3ccccc3)c12,x,x,0.04,x,-0.93,x
CCCCCC(=O)NNC1CC(=O)N(c2ccccc2)C1=O (stereo not drawn),x,x,x,x,-0.18,x
COc1ccccc1NCCC#N,x,39,0.23,-2,0.027,-10
Fc1ccccc1-c1csc(=Nc2cccnc2)n1CCCn1ccnc1,x,-19,-0.33,76*,-0.61,19
Cc1nc2ccc(F)cc2cc1C(=O)Nc1cccc(Cl)c1C,1.1,x,0.18,-9,2.3,-11
CCc1nn(CC(=O)NCCCN2CCCC2=O)c(=O)c2cc3sccc3n12,x,40,0.71,-3,-0.76,10
CC(=O)c1c(C)[nH]c(C(=O)Nc2nccs2)c1C,1.4,x,-1.1,6,0.23,5
CN1CCN(CC(O)(c2ccc(Cl)cc2)c2ccc(Cl)cc2)CC1,0.42,x,-1.9,53*,0.37,82*
COc1cccc(OCCNC(=O)c2cccc(OC)c2)c1,-0.87,54,0.8,1,-1.3,-6
COc1cccc(CN2CCN(CCc3ccccc3)C(CCO)C2)c1OC (stereo not drawn),-0.96,20,x,20,x,-14
Cc1ccc(S(=O)(=O)Nc2ccccc2-c2ccccc2NS(=O)(=O)c2ccc(C)cc2)cc1,x,-10,0.25,96*,x,62*
Cc1noc(NS(=O)(=O)c2ccc(N/C=C\C(=O)c3ccc4c(c3)OCO4)cc2)c1C,x,-51,-0.1,-6,x,56
Cc1ccc(CN2CCN(Cc3c[nH]c4ccccc34)CC2CCO)o1 (stereo not drawn),-0.14,x,0.64,1,-0.78,-3
S=C(NN=C(C1CC1)C1CC1)Nc1ccccc1,-0.034,-29,x,67*,1.6,-2
CCCCNC1=CC(=O)C(=O)c2ccccc21,x,-50,0.49,100*,-0.76,2
CCOc1ccc(CNCCNC(=O)c2nonc2N)cc1,-0.00033,-36,0.17,-10,0.48,-15
Cc1noc(C)c1S(=O)(=O)N1CCC(C(=O)N2CCN(c3ccc(Cl)cc3)CC2)CC1,-1.9,14,-1.3,68*,-1.6,12
CCOC(=O)CSc1c(-c2cccs2)[nH]c2ccccc12,0.052,-59,0.63,12,-1.2,64*
Cc1cccc(NC(=O)CSc2nnc(CNC(=O)c3ccc(S(=O)(=O)N(C)C)cc3)n2-c2ccccc2)c1,0.0094,50,0.38,55*,-0.34,-6
O=C(Oc1ccccc1)c1cccc2cccnc12,0.63,-42,x,94*,-0.54,-9
Cc1[nH]nc2c1C(c1cccs1)C1=C(CCCC1=O)N2 (stereo not drawn),0.077,x,0.06,8,-0.13,-11
NC(=O)NC(=O)COC(=O)CNS(=O)(=O)c1ccc(F)c(F)c1F,x,x,-0.32,x,0.25,x
N/C(Cc1nc(-c2ccc(F)cc2)cs1)=N\O,x,x,0.67,x,-0.95,x
SMILES,ROMK mod,Insulin prom inh,Ins promoter up,L major viab,Cl transport mod,WT yeast gro inh
COc1ccc(Cl)cc1S(=O)(=O)n1cnc2ccccc21,0.71,x,1.8,-4,-0.31,10
O=c1cc(N2CCCCC2)c(-c2ccccc2)nn1Cc1ccc(Cl)cc1Cl,x,6,x,15,0.11,73*
Cc1sc(NC(=O)c2ccco2)c(C(c2ccccc2)N2CCC(C)CC2)c1C (stereo not drawn),1.1,36,0.24,37,0.66,49
CC1=CC(=C2C=CC(=O)C=C2)C=C(C)N1C,x,x,0.31,x,1.5,x
Cc1cc(C(=O)CCl)c(C)n1-c1cccc([N+](=O)[O-])c1,0.76,x,0.07,101*,-0.029,30
COC(=O)/C(=C\c1ccc2c(c1)c1ccccc1n2C)NC(=O)c1ccccc1,x,3,x,63*,-1.3,18

# Screens as filed in PubChem BioAssay.
